# Laboratory results from ChEMBL document CHEMBL3988442, “University of Dundee, Small-Polar-MMV Screening Library” (2021).
# For some of these results: Potency and affinity values are given separately.
# Columns and labels:
# Set-up in all cases: scale not given: direction of the effect not stated beside the values
# [1] = molecular target: Protein translocase subunit SecA (Escherichia coli (strain K12)) (UniProt P10408); test: Assay to Identify E. coli SecA ATPase Inhibitors; format: functional; settings: 30 µM
# Protein translocase subunit SecA (Escherichia coli (strain K12)), sequence (P10408 whole entry): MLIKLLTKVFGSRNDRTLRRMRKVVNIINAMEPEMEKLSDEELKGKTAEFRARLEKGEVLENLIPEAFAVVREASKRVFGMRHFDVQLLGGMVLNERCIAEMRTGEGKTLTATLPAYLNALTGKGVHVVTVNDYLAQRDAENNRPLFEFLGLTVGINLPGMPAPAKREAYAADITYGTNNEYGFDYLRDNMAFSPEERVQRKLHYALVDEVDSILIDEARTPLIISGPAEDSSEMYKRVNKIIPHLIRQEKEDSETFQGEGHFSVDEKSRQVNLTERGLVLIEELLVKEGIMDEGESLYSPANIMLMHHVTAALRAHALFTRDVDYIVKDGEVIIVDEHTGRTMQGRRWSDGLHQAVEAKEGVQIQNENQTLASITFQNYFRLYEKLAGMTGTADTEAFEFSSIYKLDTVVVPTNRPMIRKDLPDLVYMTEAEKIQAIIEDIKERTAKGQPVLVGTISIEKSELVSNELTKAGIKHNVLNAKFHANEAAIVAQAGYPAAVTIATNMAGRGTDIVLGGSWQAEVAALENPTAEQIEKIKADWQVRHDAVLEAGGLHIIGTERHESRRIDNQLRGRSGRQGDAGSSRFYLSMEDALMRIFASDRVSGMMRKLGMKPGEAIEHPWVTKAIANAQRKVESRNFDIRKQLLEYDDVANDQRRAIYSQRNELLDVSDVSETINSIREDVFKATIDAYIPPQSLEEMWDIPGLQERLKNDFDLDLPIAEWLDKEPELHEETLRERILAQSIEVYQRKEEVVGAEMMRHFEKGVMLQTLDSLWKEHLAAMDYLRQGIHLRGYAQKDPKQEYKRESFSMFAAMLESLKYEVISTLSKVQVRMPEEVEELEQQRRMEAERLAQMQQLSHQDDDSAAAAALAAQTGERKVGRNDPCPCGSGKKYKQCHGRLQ
# [2] = molecular target: T1, Ubiquitin-activating enzyme e1, putative (Leishmania donovani (strain BPK282A1)) (UniProt E9BSI1); test: Leishmania donovani Ubiquitin Activating Enzyme (LdE1); format: functional; settings: 30 µM
# T1 sequence (whole entry): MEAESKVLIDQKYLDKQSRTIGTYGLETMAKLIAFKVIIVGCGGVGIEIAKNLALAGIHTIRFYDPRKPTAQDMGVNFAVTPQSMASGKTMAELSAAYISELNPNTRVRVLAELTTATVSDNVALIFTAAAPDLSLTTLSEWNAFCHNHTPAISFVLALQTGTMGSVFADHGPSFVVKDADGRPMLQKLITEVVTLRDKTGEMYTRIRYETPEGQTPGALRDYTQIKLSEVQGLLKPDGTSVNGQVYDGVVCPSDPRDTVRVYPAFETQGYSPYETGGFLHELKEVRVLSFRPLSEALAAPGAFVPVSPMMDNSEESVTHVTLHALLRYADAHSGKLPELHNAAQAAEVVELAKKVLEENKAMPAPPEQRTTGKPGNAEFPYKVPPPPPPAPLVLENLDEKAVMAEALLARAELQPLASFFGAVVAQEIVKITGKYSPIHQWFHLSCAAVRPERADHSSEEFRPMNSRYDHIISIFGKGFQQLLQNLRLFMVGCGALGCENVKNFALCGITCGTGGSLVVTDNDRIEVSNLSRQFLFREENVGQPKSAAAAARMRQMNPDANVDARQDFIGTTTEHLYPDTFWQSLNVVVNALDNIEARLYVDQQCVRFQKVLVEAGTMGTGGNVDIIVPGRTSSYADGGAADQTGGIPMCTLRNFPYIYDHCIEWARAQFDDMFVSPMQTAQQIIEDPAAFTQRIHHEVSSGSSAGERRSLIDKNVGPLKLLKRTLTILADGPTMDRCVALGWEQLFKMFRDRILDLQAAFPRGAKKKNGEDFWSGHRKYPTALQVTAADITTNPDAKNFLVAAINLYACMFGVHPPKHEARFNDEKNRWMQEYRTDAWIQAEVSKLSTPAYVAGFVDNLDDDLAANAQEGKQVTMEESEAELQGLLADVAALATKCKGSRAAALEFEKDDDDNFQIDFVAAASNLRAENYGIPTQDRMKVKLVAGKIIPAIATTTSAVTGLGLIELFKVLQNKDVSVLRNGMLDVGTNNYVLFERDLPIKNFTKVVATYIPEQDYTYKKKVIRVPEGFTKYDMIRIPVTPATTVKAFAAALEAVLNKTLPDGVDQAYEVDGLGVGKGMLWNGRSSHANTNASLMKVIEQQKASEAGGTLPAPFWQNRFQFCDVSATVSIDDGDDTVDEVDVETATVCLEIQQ
# [3] = molecular target: AMP-activated protein kinase, AMPK (Homo sapiens) (UniProt P54646+O43741+P54619+Q9UGJ0+Q9Y478+Q13131+Q9UGI9); test: AMP-dependent Kinase enzyme assay. An in vitro enzyme assay that detects ADP turnover that is directly proportional to AMPK activity. This uses naive AMPK that is activated during the assay with MK-8722; format: functional; settings: 30 µM
# [4] = molecular target: Sialic acid-binding Ig-like lectin 9 (Homo sapiens) (UniProt Q9Y336); test: Hs-Siglec9 ALPHAscreen SOP 20170721; settings: 10 µM
# Sialic acid-binding Ig-like lectin 9 (Homo sapiens), sequence (Q9Y336 whole entry): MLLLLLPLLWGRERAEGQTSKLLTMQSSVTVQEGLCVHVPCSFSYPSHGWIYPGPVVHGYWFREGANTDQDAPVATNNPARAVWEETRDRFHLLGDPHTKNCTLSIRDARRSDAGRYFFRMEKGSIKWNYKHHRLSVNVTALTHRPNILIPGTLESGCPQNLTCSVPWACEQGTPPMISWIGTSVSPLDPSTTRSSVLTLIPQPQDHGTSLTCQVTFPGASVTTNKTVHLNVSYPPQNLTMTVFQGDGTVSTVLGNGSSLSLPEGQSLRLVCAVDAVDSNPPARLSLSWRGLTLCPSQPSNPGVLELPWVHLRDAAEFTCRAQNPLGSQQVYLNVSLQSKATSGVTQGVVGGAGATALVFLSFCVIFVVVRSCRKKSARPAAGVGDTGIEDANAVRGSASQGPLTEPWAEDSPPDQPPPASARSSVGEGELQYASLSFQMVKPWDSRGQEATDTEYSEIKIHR
# Trypanosoma cruzi = test: Trypanosoma cruzi phosphomannomutase and mannose-1-phosphate guanylyltransferase assay; format: functional; settings: 10 µM
# [5] = molecular target: T2, Arginase-2, mitochondrial (Homo sapiens) (UniProt P78540); test: in vitro enzyme assay to detect the production of urea directly proportional to the activity of Arginase II; format: functional; settings: 33.3 µM; also: in the data most compounds retested in dose-response had high values
# T2 sequence (whole entry): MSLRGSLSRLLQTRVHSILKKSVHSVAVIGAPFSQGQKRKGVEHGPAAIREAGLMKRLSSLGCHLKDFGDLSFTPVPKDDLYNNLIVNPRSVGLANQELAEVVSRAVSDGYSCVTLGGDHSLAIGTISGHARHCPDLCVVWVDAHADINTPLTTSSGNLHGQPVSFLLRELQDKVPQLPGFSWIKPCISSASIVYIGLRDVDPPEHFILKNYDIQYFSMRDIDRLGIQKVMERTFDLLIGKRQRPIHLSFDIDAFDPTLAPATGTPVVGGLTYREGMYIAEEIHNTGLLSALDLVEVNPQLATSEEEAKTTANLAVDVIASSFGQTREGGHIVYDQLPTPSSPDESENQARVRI
# [6] = molecular target: T3, Proteasome subunit beta (Trypanosoma cruzi) (UniProt O96673); test: Trypanosoma cruzi proteasome chymotrypsin-like activity (TcProtChymo) assay.; also: in the data most compounds retested in dose-response had high values; format: functional; settings: 9.37 µM
# T3 sequence (whole entry): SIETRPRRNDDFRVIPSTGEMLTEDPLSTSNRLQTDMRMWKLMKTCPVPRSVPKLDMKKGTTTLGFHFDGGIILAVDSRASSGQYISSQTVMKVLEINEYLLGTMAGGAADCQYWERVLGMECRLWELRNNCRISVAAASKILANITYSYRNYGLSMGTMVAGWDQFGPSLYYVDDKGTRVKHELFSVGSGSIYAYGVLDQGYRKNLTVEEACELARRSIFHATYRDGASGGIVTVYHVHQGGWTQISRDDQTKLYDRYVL
# Homo sapiens = species on record: Homo sapiens; test: To identify inhibition of the IFN signalling (Jak-Stat) pathway via expression of an eGFP reporter gene under the control of an IFN-stimulated response element (ISRE) containing MxA promoter.; format: functional; settings: 30 µM
# [7] = molecular target: T4, Tyrosyl-tRNA synthetase, putative (Trypanosoma cruzi (strain CL Brener)) (UniProt Q4DSP6); test: Trypanosoma cruzi tyrosyl tRNA synthetase (TcYRS) _High Tyrosine SOP; format: functional; settings: 30 µM; also: in the data most compounds retested in dose-response had high values
# T4 sequence (whole entry): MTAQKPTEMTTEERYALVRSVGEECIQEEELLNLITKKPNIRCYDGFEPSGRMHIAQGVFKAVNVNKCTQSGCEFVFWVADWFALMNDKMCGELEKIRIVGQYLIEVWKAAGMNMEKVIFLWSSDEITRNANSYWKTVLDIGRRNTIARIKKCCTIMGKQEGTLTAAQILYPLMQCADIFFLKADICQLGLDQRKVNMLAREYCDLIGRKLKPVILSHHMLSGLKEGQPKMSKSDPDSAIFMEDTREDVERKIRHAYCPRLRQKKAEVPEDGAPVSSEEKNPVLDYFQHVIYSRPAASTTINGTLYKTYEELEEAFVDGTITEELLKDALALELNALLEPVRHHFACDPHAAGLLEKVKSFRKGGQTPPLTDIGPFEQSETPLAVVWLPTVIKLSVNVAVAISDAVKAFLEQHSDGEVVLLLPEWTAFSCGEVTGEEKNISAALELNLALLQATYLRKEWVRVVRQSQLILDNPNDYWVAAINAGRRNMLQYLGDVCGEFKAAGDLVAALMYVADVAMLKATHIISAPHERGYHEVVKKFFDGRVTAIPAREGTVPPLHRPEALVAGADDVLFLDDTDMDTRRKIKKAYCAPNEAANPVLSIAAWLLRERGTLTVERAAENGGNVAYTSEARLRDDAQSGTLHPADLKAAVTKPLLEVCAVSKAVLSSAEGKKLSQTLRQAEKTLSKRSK
# [8] = molecular target: T4, Tyrosyl-tRNA synthetase, putative (Trypanosoma cruzi (strain CL Brener)); test: Trypanosoma cruzi tyrosyl tRNA synthetase (TcYRS) SOP; format: functional; settings: 30 µM
# [9] = molecular target: Chromo domain-containing protein 1 (Saccharomyces cerevisiae (strain ATCC 204508 / S288c) (Baker's yeast)) (UniProt P32657); test: ScCHD-1 Enzyme Inhibition Assay; format: functional; settings: 30 µM; also: in the data most compounds retested in dose-response had high values
# Chromo domain-containing protein 1 (Saccharomyces cerevisiae (strain ATCC 204508 / S288c) (Baker's yeast)), sequence (P32657 whole entry, the tested form may be a part): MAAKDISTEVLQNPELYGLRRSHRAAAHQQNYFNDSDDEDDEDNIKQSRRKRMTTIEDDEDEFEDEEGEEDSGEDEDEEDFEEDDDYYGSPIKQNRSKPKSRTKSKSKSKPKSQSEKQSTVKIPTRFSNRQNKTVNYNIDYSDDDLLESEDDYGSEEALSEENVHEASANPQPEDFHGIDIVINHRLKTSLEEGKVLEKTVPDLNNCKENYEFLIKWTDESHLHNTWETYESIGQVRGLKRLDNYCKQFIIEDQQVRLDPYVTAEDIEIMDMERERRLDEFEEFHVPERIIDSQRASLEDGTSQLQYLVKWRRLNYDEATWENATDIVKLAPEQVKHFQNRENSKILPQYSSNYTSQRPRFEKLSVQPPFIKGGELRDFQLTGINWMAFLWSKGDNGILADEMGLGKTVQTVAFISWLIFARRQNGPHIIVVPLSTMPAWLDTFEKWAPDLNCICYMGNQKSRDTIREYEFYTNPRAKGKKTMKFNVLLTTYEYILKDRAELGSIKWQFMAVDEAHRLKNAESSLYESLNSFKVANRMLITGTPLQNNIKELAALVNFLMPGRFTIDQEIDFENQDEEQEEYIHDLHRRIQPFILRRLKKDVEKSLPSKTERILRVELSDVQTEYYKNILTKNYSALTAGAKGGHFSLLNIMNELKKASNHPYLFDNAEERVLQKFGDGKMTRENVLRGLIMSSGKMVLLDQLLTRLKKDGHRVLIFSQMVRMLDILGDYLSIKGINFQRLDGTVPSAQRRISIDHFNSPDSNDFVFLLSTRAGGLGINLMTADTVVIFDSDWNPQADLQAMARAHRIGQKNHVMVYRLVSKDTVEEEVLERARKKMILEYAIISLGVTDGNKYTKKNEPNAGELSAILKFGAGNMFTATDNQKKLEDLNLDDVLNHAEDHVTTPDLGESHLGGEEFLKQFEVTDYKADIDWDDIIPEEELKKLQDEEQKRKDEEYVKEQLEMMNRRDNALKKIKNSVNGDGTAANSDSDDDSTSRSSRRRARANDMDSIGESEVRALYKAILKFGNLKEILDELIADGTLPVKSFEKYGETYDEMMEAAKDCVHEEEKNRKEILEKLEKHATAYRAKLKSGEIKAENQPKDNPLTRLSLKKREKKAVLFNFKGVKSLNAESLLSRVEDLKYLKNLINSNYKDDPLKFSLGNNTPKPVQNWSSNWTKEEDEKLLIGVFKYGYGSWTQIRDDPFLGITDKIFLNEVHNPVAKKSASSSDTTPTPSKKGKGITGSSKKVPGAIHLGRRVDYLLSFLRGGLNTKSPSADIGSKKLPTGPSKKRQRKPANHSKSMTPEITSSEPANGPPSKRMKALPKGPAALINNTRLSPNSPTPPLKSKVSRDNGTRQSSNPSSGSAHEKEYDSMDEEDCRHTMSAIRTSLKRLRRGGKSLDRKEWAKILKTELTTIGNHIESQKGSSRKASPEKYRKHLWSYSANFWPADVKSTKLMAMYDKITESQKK
compound,measurement,setting,value
O=C1CC(c2cccnc2)C2(CCN(C(=O)c3ccncc3)CC2)N1 (stereo not drawn),Percent Effect,[1],-4.11%
same,Percent Effect,[2],10.8%
same,Percent Effect,[3],2.03%
same,Percent Effect,[4],-3.18%
same,Percent Effect,Trypanosoma cruzi,3.81%
same,Percent Effect,[5],-4.78%
same,Percent Effect,[6],17.9%
same,Percent Effect,Homo sapiens,-0.901%
same,Percent Effect,[7],4.32%
same,Percent Effect,[8],15.4%
same,Percent Effect,[9],1.46%
CC(=O)NC1CCCN(C(=O)Nc2cnc3c(cnn3C(C)C)c2)C1 (stereo not drawn),Percent Effect,[1],-3.14%
same,Percent Effect,[2],16.2%
same,Percent Effect,[3],0.9%
same,Percent Effect,[4],4.02%
same,Percent Effect,Trypanosoma cruzi,-4.55%
same,Percent Effect,[5],-1.29%
same,Percent Effect,[6],12.2%
same,Percent Effect,Homo sapiens,5.99%
same,Percent Effect,[7],7.92%
same,Percent Effect,[8],23.2%
same,Percent Effect,[9],-5.36%
CC(=O)c1cccc(NC(=O)CN2CCCCC2C2OCCO2)c1 (stereo not drawn),Percent Effect,[1],-5.29%
same,Percent Effect,[2],5.41%
same,Percent Effect,[3],1.19%
same,Percent Effect,[4],-1.14%
same,Percent Effect,Trypanosoma cruzi,-2.54%
same,Percent Effect,[5],5%
same,Percent Effect,[6],8.37%
same,Percent Effect,Homo sapiens,-2.75%
same,Percent Effect,[7],5.94%
same,Percent Effect,[8],11%
same,Percent Effect,[9],-4.75%
COc1ncnc2c1CCN(c1cc(C(F)(F)F)ncn1)CC2,Percent Effect,[1],-3.48%
same,Percent Effect,[2],8%
same,Percent Effect,[3],4.03%
same,Percent Effect,[4],-3.21%
same,Percent Effect,Trypanosoma cruzi,-6.56%
same,Percent Effect,[5],-57.5%
same,Percent Effect,[6],6.67%
same,Percent Effect,Homo sapiens,20.9%
same,Percent Effect,[7],-1.04%
same,Percent Effect,[8],7.5%
same,Percent Effect,[9],-7.82%
CCc1nc(CCNC(=O)NC2CC2)sc1C,Percent Effect,[1],-5.62%
same,Percent Effect,[2],0%
same,Percent Effect,[3],-1.43%
same,Percent Effect,[4],-3.96%
same,Percent Effect,Trypanosoma cruzi,0%
same,Percent Effect,[5],1.67%
same,Percent Effect,[6],9.89%
same,Percent Effect,Homo sapiens,5.25%
same,Percent Effect,[7],6.93%
same,Percent Effect,[8],-1.22%
same,Percent Effect,[9],-6.36%
COc1ccc(C2=CCN(C(=O)C3CCN(C)C(=O)C3)CC2)cc1 (stereo not drawn),Percent Effect,[1],-3.77%
same,Percent Effect,[2],15.8%
same,Percent Effect,[3],2.43%
same,Percent Effect,[4],-4.29%
same,Percent Effect,Trypanosoma cruzi,9.06%
same,Percent Effect,[5],1.8%
same,Percent Effect,[6],7.19%
same,Percent Effect,Homo sapiens,6.58%
same,Percent Effect,[7],7.39%
same,Percent Effect,[8],16.1%
same,Percent Effect,[9],-5.39%
COc1ccc(CNC(=O)NCC2CCOC2)c(C(F)(F)F)c1 (stereo not drawn),Percent Effect,[1],-7.19%
same,Percent Effect,[2],1.39%
same,Percent Effect,[3],-0.168%
same,Percent Effect,[4],4.9%
same,Percent Effect,Trypanosoma cruzi,-4.37%
same,Percent Effect,[5],-0.442%
same,Percent Effect,[6],9.3%
same,Percent Effect,Homo sapiens,16.2%
same,Percent Effect,[7],5.26%
same,Percent Effect,[8],2.56%
same,Percent Effect,[9],-0.725%
CCc1noc(CNc2ccc(C(=O)N3CCCC(C)C3)cc2C)n1 (stereo not drawn),Percent Effect,[1],-4.09%
same,Percent Effect,[2],0%
same,Percent Effect,[3],2.37%
same,Percent Effect,[4],9.47%
same,Percent Effect,Trypanosoma cruzi,1.69%
same,Percent Effect,[5],3.2%
same,Percent Effect,[6],3.88%
same,Percent Effect,Homo sapiens,9.39%
same,Percent Effect,[7],4.85%
same,Percent Effect,[8],2.44%
same,Percent Effect,[9],-8.29%
